Many of the other results were omitted from the sample, so hits are more common in it than they were.
ROC1-CUL1 inh: inhibitors of human ROC1-CUL1 ubiquitin ligase activity; E3 ubiquitin-protein ligase RBX1 (Homo sapiens) + Cullin-1 (Homo sapiens), P62877+Q13616; in vitro K48 di-Ub FRET, acceptor:donor ratio, 45 min; inhibition, % at 10 µM; hit rate 0.6% among 140,000; AID 1347404, 2020; in the data active = inhibition above about 25%
Target sequence (P62877 whole entry, looked up): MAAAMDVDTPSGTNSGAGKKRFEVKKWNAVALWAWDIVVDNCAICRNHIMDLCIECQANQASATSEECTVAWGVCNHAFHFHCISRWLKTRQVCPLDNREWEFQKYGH
Target sequence (Q13616 whole entry, looked up): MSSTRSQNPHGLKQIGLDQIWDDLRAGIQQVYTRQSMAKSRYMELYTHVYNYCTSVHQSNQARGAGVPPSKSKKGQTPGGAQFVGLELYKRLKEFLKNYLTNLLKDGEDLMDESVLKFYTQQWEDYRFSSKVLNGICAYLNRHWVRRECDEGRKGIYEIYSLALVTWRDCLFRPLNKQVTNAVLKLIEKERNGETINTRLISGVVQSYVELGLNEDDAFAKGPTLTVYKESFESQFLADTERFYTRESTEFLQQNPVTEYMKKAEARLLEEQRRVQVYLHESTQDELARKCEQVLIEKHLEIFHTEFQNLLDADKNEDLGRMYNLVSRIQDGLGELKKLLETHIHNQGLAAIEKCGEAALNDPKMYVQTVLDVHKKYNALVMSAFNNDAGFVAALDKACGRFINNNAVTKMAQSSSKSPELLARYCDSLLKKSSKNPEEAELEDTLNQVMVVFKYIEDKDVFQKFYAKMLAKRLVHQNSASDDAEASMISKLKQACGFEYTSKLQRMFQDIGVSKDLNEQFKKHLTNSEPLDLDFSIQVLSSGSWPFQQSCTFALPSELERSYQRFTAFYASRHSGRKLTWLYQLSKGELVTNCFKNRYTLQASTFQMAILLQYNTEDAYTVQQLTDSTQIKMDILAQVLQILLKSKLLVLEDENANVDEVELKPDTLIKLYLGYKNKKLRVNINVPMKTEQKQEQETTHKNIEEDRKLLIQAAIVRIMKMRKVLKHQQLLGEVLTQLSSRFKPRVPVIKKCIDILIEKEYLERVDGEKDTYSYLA
* marks the source's active call; other numbers are inactive results.

SMILES	ROC1-CUL1 inh
O=c1[nH]nnc2c1sc1nc3c(c(-c4ccco4)c12)CCc1ccccc1-3	67.1*
O=C(NC1CCCCC1)c1cn(C2CC2)cc(C(=O)NC(c2ccccn2)C(F)(F)F)c1=O (stereo not drawn)	6.5
O=C1/C(=C/c2cccc(Cl)c2Cl)SC(=S)N1c1cccc(Cl)c1	-8.9
Cc1cc(C)n(C(=O)C2C3C=CC(C3)C2C(=O)n2nc(C)cc2C)n1 (stereo not drawn)	6.0
COc1ccccc1-n1nc(C(=O)O)c(=O)cc1C	-1.9
CCCCCOc1ccc(C2C(C(=O)c3cc4ccccc4o3)C(=O)C(=O)N2c2nc3ccc(OCC)cc3s2)cc1OC (stereo not drawn)	-5.8
COc1cc(C)c(S(=O)(=O)Oc2ccccn2)cc1C	-0.5
Cc1cc(C)n(Cc2nc(-c3c(C)ncc4c3CCN(CC3CC3)C4)no2)n1	36.9*
COC(=O)[C@H](C)NC(=O)CN1C(=O)[C@@H]2[C@H](C1=O)[C@@H]1C=C[C@H]2C1	-4.0
COc1cc(/C=C2\C(=O)N(c3ccc(S(N)(=O)=O)cc3)N=C2C(F)(F)F)ccc1OCC(C)C	34.7*
COc1ccccc1C(=O)NC1(C(F)(F)F)C(=O)N=C(C)C1C#N (stereo not drawn)	8.0
O=C(NN1C(=O)/C(=C/c2ccc(Cl)cc2Cl)SC1=S)c1ccccc1Cl	1.1
Clc1nc2ccccc2n2c(-c3ccccc3)nnc12	25.2*
COc1cc2c(cc1OC)C1=C(C3=CCC(=O)[C@@]3(C)CC1)[C@H](C)S2	25.3*
COc1cc(/C=C2\SC(=Nc3ccccc3Cl)NC2=O)ccc1OCC(=O)O	5.1
CCc1cc2c(=O)n(-c3ccc(Cl)cc3)c(SCC(=O)c3ccc(F)cc3)nc2s1	-4.5
Cc1cc(/C=C2\C(=O)NC(=S)N(c3ccc(Cl)cc3)C2=O)c(C)n1-c1ccc(Cl)c(Cl)c1	-6.4
CCOc1cccc(CNc2ccc(O)cc2)c1OCc1ccccc1Cl	-2.8
Cc1ccc2oc(-c3ccc(C)c(NC(=O)c4ccccc4F)c3)nc2c1	2.1
COc1ccc(-c2[nH]nc3c2C(c2cc(I)cc(I)c2O)C(C#N)C(=N)O3)cc1 (stereo not drawn)	28.2*
CC1=NN(c2ccccc2)C(=O)C1c1ccccc1 (stereo not drawn)	2.8
O=C(CCc1cc(Cl)no1)N1CCc2[nH]nc(C3CCC3)c2C1	0.7
CC1=C(SCc2ccccc2)C(=O)c2ccccc2C1=O	37.4*
O=C1NC(=S)S/C1=C/c1c(Cl)cc(Cl)c(O)c1Cl	27.8*
COc1cc(C=C2C(=O)NC(=O)NC2=O)cc(I)c1OC	-0.1
SMILES	ROC1-CUL1 inh
COc1ccc(Cn2c(C)nc([N+](=O)[O-])c2S)cc1[N+](=O)[O-]	-6.0
O=C(NCc1ccccn1)c1cnn(-c2nccc(-c3ccc4c(c3)OCO4)n2)c1-c1ccco1	6.8
CCCC(=O)Nc1ccc(NCc2cccs2)cc1	1.6
O=S(=O)(Cc1ccc(Cl)c(Cl)c1)N1CCc2ccccc2C1	-3.5
CC(C)Oc1ccccc1/C=C1\C(=O)NC(=S)N(c2cccc(F)c2)C1=O	-12.7
O=C(O)c1ccc(-c2ccc(/C=C3\SC(=O)N(Cc4ccccc4)C3=O)o2)cc1Cl	93.1*
CC(C)(C)CN1CCCC2(CCN(C(=O)c3cnccn3)C2)C1 (stereo not drawn)	-13.8
COc1ccccc1/C=C1\C(=O)NN(c2cccc(Cl)c2)C1=O	5.6
CCCSc1nc2sc3c(c2c(=O)n1-c1ccc(Cl)cc1)CCCC3	-23.4
O=C1NC(=O)C(=Cc2cc(Br)c(I)o2)C(=O)N1	79.7*
CCc1ccc(N2C(=O)/C(=C/c3cccn3C(C)(C)C)C(=O)NC2=S)cc1	0.8
COc1ccc(C(=O)COC(=O)c2ccc(C)c(S(=O)(=O)N3CCC(C)CC3)c2)cc1OC	5.5
C=C1CCC2C(C)(C)CCC[C@]2(C)[C@H]1CCSc1nnc(-c2ccc(OC)cc2)o1 (stereo partly drawn)	-7.4
O=C(O)c1cc2c3c(c1)C1C=CCC1C(c1ccccc1Cl)N3CC1CC=CC21 (stereo not drawn)	100.7*
O=C1C(=O)N(Cc2cccnc2)C(c2cccc(OCc3ccccc3)c2)C1C(=O)c1ccc(F)cc1 (stereo not drawn)	6.7
O=C(Cn1nnnc1CN1CCOCC1)NCc1cnn(Cc2ccccc2)c1	2.0
Oc1ccc(NCc2ccccc2OCc2ccc(Cl)cc2)cc1	6.7
CC1(C)NC(=O)c2ccccc2O1	-2.3
COC(=O)c1cccc(-c2ccc(/C=C3/C(=O)NN(c4cccc(Cl)c4)C3=O)o2)c1	11.1
O=C1NN(c2cccc(Cl)c2)C(=O)/C1=C/c1ccccc1O	-0.9
Cc1ccc(-n2nnc(C(=O)NCCc3cccs3)c2C)cc1	-1.2
O=C(O)CSC1=C(SCC(=O)O)C(=O)C(SCC(=O)O)=C(SCC(=O)O)C1=O	102.4*
O=C(c1ccc2c3c(cccc13)CC2)C1CCCN(C(=O)c2cnc3ccccn3c2=O)C1 (stereo not drawn)	13.6
O=C(NNC(=O)[C@@H]1CCCC[C@@H]1C(=O)O)c1ccccc1I	-0.2
O=C(Cc1cccs1)Nc1ccccc1O	-6.1
SMILES	ROC1-CUL1 inh
CCOC(=O)c1c(NC(=O)CSC2=NC(=N)CC(=O)N2)sc(C)c1C	6.1
CC(=O)Nc1ccc(CN2CCOc3ccc(CN4CCC(Oc5cccnc5)CC4)cc3C2)cc1	0.3
O=C1NC(=Nc2ccc(F)cc2)S/C1=C\c1ccc(OCc2cccc(C(=O)O)c2)cc1	14.1
Cc1ccc(N2C(=O)/C(=C/c3ccc(-c4ccccc4)o3)C(=O)NC2=S)cc1Cl	-2.4
O=C(Nc1ccc(-c2cn3cccnc3n2)cc1)c1ccc(Br)cc1	-2.6
COc1cc(/C=c2/sc3n(c2=O)C(c2ccccc2Cl)C2=C(N=3)c3ccccc3CC2)ccc1OCc1ccc2c(c1)OCO2 (stereo not drawn)	-1.2
Fc1ccc(-c2cc(-c3ccccc3)nc(-n3cccn3)n2)cc1	-2.3
O=C1CCC(=O)N1c1cccc(Cl)c1	7.9
CN1CCN(CCCN=C2c3ccccc3OC(=O)C2N)CC1 (stereo not drawn)	1.4
COc1ccc(/C=N/NC(=O)C(C)N(c2ccccc2)S(C)(=O)=O)cc1[N+](=O)[O-] (stereo not drawn)	4.5
CCOc1cc(/C=C2\C(=O)NN(c3ccc(C)c(Cl)c3)C2=O)c(Br)c(Br)c1O	100.1*
C=CCN1C(=O)/C(=C\c2cccc(OCc3ccc(F)cc3)c2)C(=O)NC1=S	0.8
COc1ccc(C(C)N(C)Cc2nc(-c3cc(C)c(OC)cc3C)oc2C)cc1 (stereo not drawn)	-11.5
CC(=O)n1c(=O)c2cc3ccccc3cc2c(=O)n1C(C)=O	6.1
CC(C)(C)c1ccc(N)c([N+](=O)[O-])c1	0.6
COC(=O)c1ccccc1-n1c(C)cc(/C=C2\C(=O)NC(=S)N(c3ccc(OC)cc3)C2=O)c1C	6.4
O=C(NC(=O)c1ccccc1)C(=NO)C(=O)NC(=O)c1ccccc1	-3.6
CCCCN(Cc1ccccc1)C(=O)CCC1(Cc2cc(OC)ccc2F)CCC(=O)N1 (stereo not drawn)	-0.2
O=C1C=C(c2ccccc2)N=C(CCc2ccccc2)C1	-6.6
CCOc1cccc(CNC(C)(C)CO)c1OCc1ccc(Cl)cc1Cl	-0.5
CSc1ncc(C(=O)O)c(N[C@@H](C)c2ccccc2)n1	6.3
COC(=O)c1ccc(-c2c(Cl)nc(NCCc3c[nH]c4ccccc34)c(=O)n2-c2ccccc2)cc1	5.5
CCOc1ccc2nc(N3C(=O)C(=O)C(C(=O)c4cc5ccccc5o4)C3c3cccc(Oc4ccccc4)c3)sc2c1 (stereo not drawn)	-2.3
CN1C2CCC1/C(=C/c1cccn1C)C(=O)/C2=C\c1cccn1C	25.4*
Cc1c(C(c2ccc(O)c(O)c2)c2c(C)n(C)n(-c3ccccc3)c2=O)c(=O)n(-c2ccccc2)n1C	4.9
Cc1ccc(N2C(=O)C(=O)N=C(Cl)C2Cl)cc1 (stereo not drawn)	5.3
O=C(O)c1ccc(C2Nc3cccc4cccc(c34)N2)cc1	92.7*
COc1ccc(/C=C/C(=O)Nc2nc(-c3ccccc3)c(C)s2)cc1OC	-8.9
COC1CCCN(C(=O)CC2(c3cccc(C(F)(F)F)c3)CC(=O)N(C3CC3)C2=O)C1 (stereo not drawn)	2.5

Screening results: PubChem, Pan Lab, Icahn School of Medicine at Mount Sinai
